Source: PubChem (Johns Hopkins Ion Channel Center)
KCNQ2 enhance = potentiators of rat KCNQ2 potassium channel. O88943. CHO-K1 KCNQ2, FluxOR thallium flux fluorescence; stronger effect = higher value. B-score at 10 µM. 310,000 tested, 0.54% active;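 active = fluorescence ratio B-score at least 3 SD of library B-scores, with initial fluorescence B-score within 3 of them, cut at about 5.3 in these data; same plate scores as AID 2156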;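 note: B-score of peak minus minimum over baseline fluorescence ratio after K+ and Tl+ stimulus; positive B-score means potentiation of KCNQ2 with more thallium influx and brighter signal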
KCNQ2 block = inhibitors of rat KCNQ2 potassium channel. CHO-K1 KCNQ2, FluxOR thallium flux, 20 min; stronger effect = lower value. B-score at 10 µM. 310,000 tested, 1.1% active. AID 2156;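 active = fluorescence ratio B-score at most minus 3 library SDs, with starting brightness B-score within 2 library SDs, cut at about -5.5 in these data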
The depositor's hits bear a star; i = inactive; / = not tested or not shown. Rows were chosen to be rich in hits. Some 1.6% of all compounds tested hit in one or more screens of this group.

SMILES	KCNQ2 enhance	KCNQ2 block
CN(C(=O)COC(=O)COc1ccc(Cl)cc1)C1CCCCC1	/	i
CCOc1cc(NC(=S)NCC2CCCO2)c(OCC)cc1NC(=O)c1ccccc1C (centres undefined)	0.54	i
Cn1c(CCNC(=O)c2ccco2)nc2cc(NS(=O)(=O)c3ccc(Cl)cc3)ccc21	/	i
O=C(O)c1ccccc1C(=O)NCCc1c(C(=O)O)[nH]c2ccc(Cl)cc12	0.53	i
Cc1ccc(C)c(C2NC(=O)c3ccccc3N2)c1 (centres undefined)	-5.6	-5.6*
Cc1cccc(Nc2nc(Cl)ncc2F)c1C	/	i
CCCCOC(=O)CCc1c(C)n[nH]c1C	/	i
Cc1cc(C(=O)NCC23CC4CC(CC(C4)C2)C3)c(C)o1	/	i
COc1ccccc1-c1cc(C(F)(F)F)nc(N2CCCC2)n1	0.01	i
O=C(CCCN1CCC(C(=O)c2ccc(F)cc2)CC1)c1ccc(F)cc1	/	i
CC1(c2ccccc2)CC(C)(C)N2C(=O)Cc3cccc1c32 (centres undefined)	-7.7	-7.7*
Cc1ccc2c(c1)C(c1ccncc1)=NNC(c1ccccc1)=N2	/	i
Cc1cccn2c(=O)nc(SCC(=O)NC3CCCC3)nc12	/	i
C=C1SC(=Nc2ccccc2Cl)N(C(=O)c2sc3ccccc3c2Cl)C1(C)C	-5.8	-5.8*
COc1cc(/C=C(/NC(=O)c2ccccc2)C(=O)Nc2ccc(O)cc2)c([N+](=O)[O-])cc1OC	0.84	i
CC1CN(S(=O)(=O)c2cccc(C(=O)NCCC3=CCCCC3)c2)CC(C)O1 (centres undefined)	0.45	i
CCOc1ccc2nc(COC(=O)c3ccncc3)c(C(=O)c3ccccc3)[n+]([O-])c2c1	/	i
CCN(Cc1ccccc1)C(=O)CS(=O)(=O)c1ccccc1	0.6	i
C#Cc1ccc(CN2CCN(CCCc3ccccc3)C(CCO)C2)cc1 (centres undefined)	0.26	i
COc1ccc2c(c1)CC(N1CCN(C)CC1)c1cc(OC)ccc1S2 (centres undefined)	/	i
CCn1c(Cc2ccc(OC)cc2)nnc1SCc1nc2ccccc2c(=O)[nH]1	0.87	i
COc1ccccc1NC(=S)NCc1ccc2c(c1)OCO2	/	i
COC(=O)c1ccccc1NC(=O)c1ccc(COc2cccc3ccccc23)o1	-6.5	-6.5*
Cc1cccc(/C(N)=N/OC(=O)c2cccc3ccccc23)c1	-5.7	-5.7*
O=C(COc1ccccc1)NC1CCN(Cc2ccccc2)CC1	/	i
SMILES	KCNQ2 enhance	KCNQ2 block
COc1ccc(C2CC(c3ccccc3)=NN2C(=O)c2ccc(F)cc2)cc1 (centres undefined)	0.66	i
O=C(CCC(=O)c1cccs1)NCc1cccc(Cl)c1	-6.3	-6.3*
COc1ccc(CCNC(=O)CSc2nc3[nH]ncc3c(=O)n2-c2ccc(C)c(Cl)c2)cc1OC	/	i
COc1c(C)cc(C(=O)C2CCCN(Cc3ccc(Oc4ncccn4)cc3)C2)cc1C (centres undefined)	/	i
Cc1ccccc1NC(=O)C1C2CCCCC21 (centres undefined)	/	i
O=S(=O)(NCCCN1CCOCC1)c1ccc(Cl)cc1	8*	i
COc1ccc(-c2cc(C(F)(F)F)n3nc(C(=O)NCc4ccco4)cc3n2)cc1OC	-5.6	-5.6*
O=C(CNCc1ccccc1)Nc1cccc(Cl)c1Cl	-6	-6*
CC(=O)c1nn(-c2ccc(C(F)(F)F)cc2)c(=O)[nH]c1=O	0.95	i
O=C(OCN1C(=O)c2ccccc2C1=O)c1cccnc1SC(F)F	0.13	i
CC(C)CC(NC(=O)C(NC(=O)C1CCC(=O)N1C(=O)OCc1ccccc1)C(C)C)C(=O)N1CCCC1C(N)=O (centres undefined)	0.36	i
CCN(CC)CCn1c(NCc2nc3ccccc3n2Cc2ccccc2)nc2ccccc21	-6.2	-6.2*
CC(C)c1ccc(/C=C/C(=O)n2nnc3ccccc32)cc1	-6.2	-6.2*
NC(=O)N/N=C/c1coc2ccc3ccccc3c2c1=O	1.3	i
CC(C)/C(=N/Nc1ccccc1[N+](=O)[O-])c1ccccc1	-6.4	-6.4*
COc1ccc(-c2cnc(SCC(=O)Nc3nc(C(C)(C)C)cs3)n2Cc2ccco2)cc1	-8.3	-8.3*
CC(C)N(Cc1nc(-c2ccc(Cl)cc2)no1)C(=O)CCC1CCCC1	-6.2	-6.2*
O=C(CC1SC(=Nc2ccccc2)N(CCc2c[nH]c3ccccc23)C1=O)Nc1ccccc1F (centres undefined)	-6.7	-6.7*
CC(C)=CCc1c(-c2ccc(O)cc2O)oc2cc3c(c(O)c2c1=O)C=CC(C)(C)O3	/	i
C/C(=N\OCc1nc2ccccc2c(=O)n1/N=C/c1cc(C)cc([N+](=O)[O-])c1O)c1ccccc1	-8.3	-8.3*
